# Source: PubChem BioAssay (NCI)
# The panel holds about 79,000 compounds, 15% with a hit somewhere; the sample as a whole holds those more often. A number with no mark means an inactive call. The source made the active and inactive calls. Rule as the data show it: active = growth inhibition above about 70%; inactive = the rest.
# Key:
# [1] = NCI Yeast Anticancer Drug Screen. Data for the rad50 strain (AID 155);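 also: 0% = growth of vehicle-only cultures of the same strain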; details: S. cerevisiae rad50 strain growth inhibition; at 50.0 µM; hits give high values
# How it was run: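 Relative growth inhibition (compound vs vehicle) was measured in yeast with a defined repair-gene alteration.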
# [2] = NCI Yeast Anticancer Drug Screen. Data for the mec2-1 strain (AID 157); details: S. cerevisiae mec2-1 strain, at 50.0 µM, hits give high values
# How it was run: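 Yeast mec2-1 mutant treated with compound. Readout: growth inhibition vs vehicle controls.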
# [3] = NCI Yeast Anticancer Drug Screen. Data for the sgs1 mgt1 strain (AID 161);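 also: 0% = growth of cultures given vehicle only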; details: S. cerevisiae sgs1 mgt1 strain, at 50.0 µM, hits give high values
# How it was run: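 Genetically altered yeast, compound exposure, growth inhibition relative to vehicle.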
# [4] = NCI Yeast Anticancer Drug Screen. Data for the cln2 rad14 strain (AID 165);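 also: 0% = growth equal to vehicle treated cultures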; details: S. cerevisiae cln2 rad14 strain, at 50.0 µM, hits give high values
# How it was run: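 cln2 rad14 yeast strain; compound exposure; growth inhibition read vs vehicle controls.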
# [5] = NCI Yeast Anticancer Drug Screen. Data for the bub3 strain (AID 167); details: S. cerevisiae bub3 mutant strain, at 50.0 µM, hits give high values
# How it was run: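 Screening used yeast with an engineered genetic alteration affecting cell cycle control. Compound-exposed cultures were compared with vehicle cultures, and reduced growth was taken as inhibition.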
# [6] = NCI Yeast Anticancer Drug Screen. Data for the mlh1 rad18 strain (AID 175); details: S. cerevisiae mlh1 rad18 strain growth inhibition; at 50.0 µM; hits give high values
# How it was run: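 Yeast w/ defined DNA-repair lesions; compound exposure; growth vs vehicle controls → % inhibition.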
SMILES,growth inhibition [1],growth inhibition [2],growth inhibition [3],growth inhibition [4],growth inhibition [5],growth inhibition [6]
O=C(C(=O)c1ccco1)c1ccco1,64.1%,-0.45%,34.1%,-24.6%,21.1%,35%
Cc1ccc(S(=O)(=O)C(=S)SCc2ccccc2)cc1,38.5%,37.8%,59%,19.6%,35.4%,33%
CCOC(=O)NC(=O)c1cn(C2OC(CO)C(O)C2O)c(=O)[nH]c1=O (stereo not given),10.3%,-18.6%,-16.6%,-5.9%,28.6%,44.5%
NC(=O)NNC(=O)NC12CC3CC(CC(C3)C1)C2,-19%,-11.8%,-10.2%,-45.8%,0.65%,21.6%
C/C(=N/O)c1ccc(C(F)(F)F)cc1,-5.25%,-15.6%,-18.8%,-17.9%,-48.5%,-2.15%
O=S(=O)(O)SCCCNCCCCCCCCNCCCSS(=O)(=O)O,-18.6%,-8.85%,-1.6%,-13.3%,8.45%,3.45%
CC(=O)Nc1ccc(OC(C)=O)cc1N,-8.9%,-8.15%,2.9%,-8.95%,2.95%,1%
Cc1cc2c(SCc3ccccc3Cl)nc(N)nc2nc1C,15.7%,12.3%,5.65%,-35%,-12.6%,31.6%
COC(=O)CN(c1c(C)cc(C)c(N)c1C)S(=O)(=O)c1ccccc1,0.2%,15.9%,4.65%,5.4%,-11.3%,-25.3%
O=C(Nc1ccc(S(=O)(=O)NC2CCCCC2)cc1)Oc1ccc([N+](=O)[O-])cc1,32.5%,3.55%,18.4%,10.8%,8.4%,19.4%
CN(C)CCCNC(=S)S,-17%,-28.6%,5.25%,11.2%,-22.1%,-4.35%
O=C1C2CC3C(C2)C13,-1.55%,-6.9%,-8.05%,-5.9%,-10.2%,11.5%
O=C(Nc1ccc(Cl)c(Cl)c1)OCCN1CCOCC1,82.3% (active),97.2% (active),94% (active),67.2%,91.2% (active),92.8% (active)
CCOC(=O)CCC1(C(=O)OCC)CCCCC1=O (stereo not given),-16.9%,-20.4%,-48.5%,-16.9%,-25.4%,-23.1%
CCc1c(CNc2ccc(Cl)c(Cl)c2)ccc2nc(N)nc(N)c12,90.7% (active),92.2% (active),91.9% (active),90% (active),90.5% (active),89.7% (active)
COC1OC(CCl)C(Cl)C(Cl)C1O (stereo not given),17.7%,-7.85%,4.55%,-44.2%,5.9%,4.8%
COc1ccc(CCN2C(=O)C(=O)N(c3ccc(Cl)c(Cl)c3)C2=O)cc1OC,3.05%,-0.25%,11.5%,14.3%,-4.35%,13%
CCOC(CN(N=O)c1ccccc1C(C)C)OCC,-3.95%,8.9%,7%,-21.9%,3.55%,-4.25%
CS(=O)(=O)c1c(N)c2nc(Cl)cn2c2nc3ccccc3nc12,-11.4%,-2.1%,-10.3%,-9.15%,-27.1%,-16.5%
Cn1cncc1CC1COC(=O)C1C(O)c1ccccc1 (stereo not given),11%,8.45%,-14.2%,-1.5%,-26.9%,-53.9%

SMILES,growth inhibition [1],growth inhibition [2],growth inhibition [3],growth inhibition [4],growth inhibition [5],growth inhibition [6]
COC1N(c2ccccc2)CCN1c1ccccc1,3.05%,6.1%,-23.2%,4.75%,5.55%,8.3%
N#Cc1n[nH]n(C2CCCCC2)c1=O,-29.4%,-12.8%,-13.3%,-0.3%,-20.1%,-14.2%
CC(C)CCCC(C)[C@H]1CCC2[C@@H]3CCC4Cc5nc6c(nc5C[C@]4(C)C3CC[C@@]21C)CC1CC[C@@H]2C(C[C@@H](O)[C@@]3(C)C2C[C@@H]2OC4(CCC(C)CO4)C(C)[C@@H]23)[C@@]1(C)C6 (stereo not given in full),-19.6%,1.65%,-21.8%,-15%,-10.9%,-8.65%
Cc1c(C(=O)NNc2ccccc2)n2c(=S)[nH]nc2c2ccccc12,33.2%,10.1%,-7.85%,8.6%,-14.8%,45.8%
CC(C)CC1N=C(OCc2ccccc2)OC1=O (stereo not given),-16.6%,-79.5%,-20.4%,-15.7%,5.25%,-14.2%
COc1cccc2c1ccc1nonc12,0.05%,-4.1%,-2.25%,-50%,-19.1%,2.2%
Cn1c(=O)c2[nH]c(CSc3ccccc3)nc2n(C)c1=O,9%,-5.15%,6.2%,-2.1%,21.8%,-14.8%
O=C1NOCC1NCc1c(O)ccc2ccccc12 (stereo not given),19.9%,13.2%,33.7%,26.6%,17.9%,23.2%
CCCCCCCCCCCCCCCCOCC(COS(C)(=O)=O)OS(C)(=O)=O (stereo not given),20%,2.15%,12.2%,33.3%,7.9%,1.5%
CN(C)c1ccc(C2c3c(oc4ccccc4c3=O)Oc3oc4ccccc4c(=O)c32)cc1,3.8%,-0.15%,-9.85%,5.4%,0.35%,-17.5%
CC(C)[Si](OC1=C(c2ccccc2)C(NC(=O)/C=C/c2ccc([N+](=O)[O-])cc2)CCC1)(C(C)C)C(C)C (stereo not given),19.2%,4.15%,-0.2%,-6.7%,-5.35%,29.9%
Cc1cnc(NCCCCCCNc2ncc(C)c(-c3ccccc3O)n2)nc1-c1ccccc1O,13.1%,-4.55%,-26.5%,4%,0.35%,4.5%
CN1C/C(=C\c2ccccc2)C2=NN(C(N)=S)[C@H](c3ccccc3)[C@@H]2C1,3.5%,-18.1%,-5.85%,10.9%,-19.8%,-16.9%
CCOC(=O)C1(O)c2ccccc2NC(=S)N1CC(Br)CBr (stereo not given),19.9%,-60.3%,15.8%,-7.6%,2.35%,32.6%
C=CCc1ccc(OC(=O)Nc2ccccc2)c(OC)c1,55.9%,25.2%,31.4%,13.9%,33.5%,23.4%
Nc1ccccc1C(=O)N/N=C/c1cccnc1,11.1%,-21.3%,17.7%,9.45%,13.2%,-16.6%
CC(C(=O)O)C1(O)CCCCC1 (stereo not given),0.6%,-13.9%,-8.4%,-25.4%,13.7%,-8.4%
O=C1c2ccccc2C(=O)C2C1C(c1ccccc1)N(c1ccccc1)C2c1ccccc1 (stereo not given),-16.4%,-1.55%,-7.1%,5.75%,2.65%,-3.1%
C[N+](C)(C)CCCOC1=Nc2ccccc2O/C1=C/c1ccccc1,-52.2%,2.1%,-6.3%,-27.4%,-4.1%,18.5%
CC(=O)OCOC(=O)CN(CC(=O)OCOC(C)=O)Cc1cc2c(cc1OC(C)=O)Oc1cc(OC(C)=O)c(CN(CC(=O)OCOC(C)=O)CC(=O)OCOC(C)=O)cc1C21OC(=O)c2ccccc21,14.1%,9.1%,15.2%,14.8%,-5%,35.1%
